System: Vero E6 infected with SARS-CoV-2
Assay: inhibition of SARS-CoV-2 cytopathic effect; higher = more antiviral protection, active = above 15
Conditions: 48 h

Measured: inhibition of SARS-CoV-2 cytopathic effect

COc1ccc2[nH]cc(C3=CCNCC3)c2c1
inactive: 1 nM 1.62% | 8.33 nM -0.77% | 100 nM 0.86% | 833.33 nM -2.22% | 10000 nM -3.05%

CC(C)(C)NCC(O)COc1cc(Cl)ccc1Cl (stereo not given) [cloranolol]
inactive: 1 nM -3.31% | 8.33 nM -3.27% | 100 nM -3.87% | 833.33 nM -3.29% | 10000 nM -8.51%

CCOc1ccc(/C=C2\NCCc3cc(OCC)c(OCC)cc32)cc1OCC [drotaverine]
inactive: 1 nM 1.53% | 8.33 nM 2.33% | 100 nM -0.04% | 833.33 nM 2.62% | 10000 nM 0.78%

Cc1ccc(C[N+](C)(C)C)o1 [5-methylfurmethiodide]
inactive: 1 nM -1.33% | 8.33 nM -0.75% | 100 nM -0.64% | 833.33 nM -0.84% | 10000 nM 0.7%

O=c1[nH]c(=O)n([C@H]2CCCO2)cc1F (racemic) [ftorafur]
inactive: 1 nM 0.19% | 8.33 nM -1.89% | 100 nM 6.11% | 833.33 nM -0.34% | 10000 nM -2.89%

CN(C)c1ccc(/C=C2\CCCN=C2c2cccnc2)cc1 [DMAB-anabaseine]
inactive: 1 nM -2.66% | 8.33 nM -1.76% | 100 nM 0.68% | 833.33 nM 4.31% | 10000 nM -5.07%

CC(=O)N[C@H](Cc1ccc2ccccc2c1)C(=O)N[C@H](Cc1ccc(Cl)cc1)C(=O)N[C@H](Cc1cccnc1)C(=O)N[C@@H](CO)C(=O)N[C@@H](Cc1ccc(NC(=O)[C@@H]2CC(=O)NC(=O)N2)cc1)C(=O)N[C@H](Cc1ccc(NC(N)=O)cc1)C(=O)N[C@@H](CC(C)C)C(=O)N[C@@H](CCCCNC(C)C)C(=O)N1CCC[C@H]1C(=O)N[C@H](C)C(N)=O [degarelix]
inactive: 1 nM -0.25% | 8.33 nM 1.93% | 100 nM 3.06% | 833.33 nM 1.45% | 10000 nM 2.25%

Oc1ccc(C2(c3ccccc3F)CCC(F)(F)CC2)cc1
inactive: 1 nM 1.54% | 8.33 nM -0.41% | 100 nM -0.21% | 833.33 nM -1.05% | 10000 nM 0%

COc1ccc2c(NC(=O)Nc3cccc(C(F)(F)F)n3)ccnc2c1
inactive: 1 nM 1.28% | 8.33 nM 1.81% | 100 nM 2.91% | 833.33 nM 10.2% | 10000 nM 11.1%

Cc1cccc(-c2n[nH]cc2-c2ccc3ncccc3n2)n1 [repsox]
inactive: 1 nM -0.69% | 8.33 nM 2.3% | 100 nM -2.26% | 833.33 nM -4.59% | 10000 nM -4.62%

O=C(Nc1nc2ccc(NC(=O)C34CC5CC(CC(C5)C3)C4)cc2s1)c1ccccc1
inactive: 1 nM 1.55% | 8.33 nM 3.1% | 100 nM 0.95% | 833.33 nM 2.14% | 10000 nM -6.77%

C1Cc2[nH]nc(-c3nn[nH]n3)c2C1
inactive: 1 nM -1.32% | 8.33 nM -1.1% | 100 nM -1.82% | 833.33 nM -3.19% | 10000 nM 2.43%

Nc1ccc(-c2ccc3ncc4ccc(=O)n(-c5cccc(C(F)(F)F)c5)c4c3c2)cn1 [torin-2]
inactive: 1 nM 0.99% | 8.33 nM -0.26% | 100 nM -2.28% | 833.33 nM -4.78% | 10000 nM -8.11%

CN(CC[C@@H](Oc1ccc(-c2ccccc2)cc1)c1ccc(F)cc1)CC(=O)O
inactive: 1 nM 0.18% | 8.33 nM 1.55% | 100 nM 0.56% | 833.33 nM 0.79% | 10000 nM 0.89%

Cc1ccc(OCCSc2ncccn2)c(Br)c1
inactive: 1 nM -2.86% | 8.33 nM -1.79% | 100 nM -1.08% | 833.33 nM -4.19% | 10000 nM -1.49%

CCOc1ccccc1OCC1CNCCO1 (stereo not given) [viloxazine]
inactive: 1 nM 5.7% | 8.33 nM 7.03% | 100 nM 7.67% | 833.33 nM 2.71% | 10000 nM 3.05%

COc1cccc(Nc2c(C(N)=O)cnc3c(C)cc(S(=O)(=O)c4cccc(C(=O)N(C)C)c4)cc23)c1
inactive: 1 nM 1.19% | 8.33 nM 3.12% | 100 nM 0.15% | 833.33 nM 3.01% | 10000 nM 0.48%

CCC(=O)N[C@@H]1Cc2ccccc2[C@H](c2ccccc2)C1
inactive: 1 nM 1.13% | 8.33 nM 2.8% | 100 nM 2.79% | 833.33 nM 3.72% | 10000 nM 2.13%

Cc1ccc(NC(=O)c2cccc(C(C)(C)C#N)c2)cc1Nc1ccc2ncn(C)c(=O)c2c1
inactive: 1 nM 1.24% | 8.33 nM 2.77% | 100 nM -0.67% | 833.33 nM -2.75% | 10000 nM -1.17%

Nc1ccn([C@@H]2CS[C@H](CO)O2)c(=O)n1 [lamivudine]
inactive: 1 nM -0.38% | 8.33 nM 0.6% | 100 nM -0.56% | 833.33 nM -0.22% | 10000 nM 4.96%
